This is a sample that favours compounds with a hit; in the whole collection about 2.1% have one here.
KLF5 inhibitor: KLF5 expression inhibitors, primary screen, DLD-1 cells, luminescence; DLD-1 KLF5 promoter-luciferase reporter; inhibition, % at 5 µM; hit rate 0.23% among 290,000; AID 1700, 2009;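 active means inhibition above a per-plate limit of that plate's mean compound inhibition plus 3 SD, cut at about 60% in these data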;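 further: higher means less KLF5 promoter-driven luciferase light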
IEC-6 tox: cytotoxicity in IEC-6 intestinal epithelial cells, primary screen, cytotoxicity control for KLF5 inhibitor project, cell-based, luminescence; IEC-6 cytotoxicity, luminescence viability; AID 1825, 2009; hit rate 0.78% among 290,000; inhibition, % at 5 µM; in the data active means inhibition above about 22%
Ba/F3 V617F tox: reduced viability of JAK2V617F-dependent Ba/F3 cells, primary screen, JAK2V617F inhibitor project, cell-based, Ba/F3 EpoR-JAK2V617F, luminescence; hit rate 1.1% among 220,000; inhibition, % at 5.6 µM; ATP luminescence;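 active means inhibition above the campaign mean plus 3 SD over all tested compounds, cut at about 24% in these data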;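 further: cytokine-independent growth of Ba/F3 cells driven by EpoR plus mutant JAK2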
BaF3 parental: parental Ba/F3 cell viability inhibition, counter-screen for JAK2V617F inhibitor project, murine pro-B, CellTiter-Glo luminescence. CellTiter-Glo ATP luminescence. inhibition, % at 5.6 µM. hit rate 1.1% among 220,000;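 active means inhibition above a per-campaign cutoff, the mean inhibition of all tested compounds plus 3 SD, cut at about 27% in these data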
APP 5UTR inh: inhibitors of APP translation via 5'UTR reporter, primary screen, APP 5'UTR luciferase, SH-SY5Y cells. hit rate 0.82% among 190,000. SH-SY5Y APP 5'UTR-luciferase reporter, luminescence. inhibition, % at 2 µM;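 active means inhibition above a set limit, derived from the sample mean plus 3 SD, cut at about 45% in these data; inconclusive means one replicate passes the limit while the other fails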
aSyn 5UTR inh: MLPCN primary screen, SNCA 5' untranslated region; inhibition, % (tested at 7.5 µM); hit rate 0.82% among 300,000; alpha-synuclein 5'UTR reporter, inhibitor activity; in the data active means inhibition above about 60%; inconclusive means no clear call, values can overlap the other calls;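 further: H4 neuroglioblastoma cells stably carrying SNCA 5'UTR luciferase fusion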
Numbers stand for hits; n = inactive; u = inconclusive; x = no result shown.

SMILES | KLF5 inhibitor | IEC-6 tox | Ba/F3 V617F tox | BaF3 parental | APP 5UTR inh | aSyn 5UTR inh
CCCCN(C(=O)c1cc2ccccc2o1)c1c(N)n(CC(C)C)c(=O)[nH]c1=O | n | n | n | n | 54 | n
CCC(C)Nc1nc(N)c([N+](=O)[O-])c(Nc2cc(OC)ccc2OC)n1 (centres undefined) | n | n | n | n | x | 97
CCCCCCCn1c(NC(=O)CC)nc2ccccc21 | n | n | n | n | x | 68
CNc1c(NC(=O)c2ccc3c(c2)OCO3)c(=O)oc2ccccc12 | n | n | x | x | x | n
O=C1N/C(=C/c2ccc(N3CCOCC3)o2)C(=O)N1c1cccc(Cl)c1 | n | n | n | n | 76 | n
Cc1ccc(NC(=O)C2CCN(S(=O)(=O)c3ccc4c(c3)OCCCO4)CC2)nc1 | x | x | x | x | x | n
CC1(C)C2CCC1(C)C(OCCNCCOC(=O)Nc1ccccc1)C2 (centres undefined) | n | n | n | n | x | n
O=C(COC(=O)C1CC(=O)N(Cc2ccccc2)C1)Nc1ccc2c(c1)OCO2 (centres undefined) | n | n | n | n | 53 | n
COc1cccc(CNC(=O)c2ccc(C)c(S(=O)(=O)N3CCCCC3)c2)c1 | x | x | x | x | x | n
Cc1csc2ncnc(N3CCN(C(=O)Nc4ccc(OC(F)(F)F)cc4)CC3)c12 | n | n | n | n | x | n
Cc1ccc(NC(=S)NC(NC(=O)c2ccco2)C(Cl)(Cl)Cl)cc1 (centres undefined) | n | n | n | n | n | n
C=CC[n+]1c(-c2ccc(C)cc2)csc1Nc1ccc(NC(C)=O)cc1 | n | n | n | n | 50 | 100
COc1cccc(C(=O)Nc2ccc(F)cc2F)c1 | n | n | n | n | n | n
N=c1c2c(n(Cc3ccc(Cl)cc3)c3c1CCC3)CCC2 | n | n | 95 | 73 | n | n
C/C(N)=C(/C#N)C(=O)CSc1nnc(COc2ccccc2Cl)o1 | n | n | n | 95 | n | n
O=C(N/N=C/c1ccc(O)c(O)c1)c1ccc(CSc2cccc3cccnc23)cc1 | n | n | 62 | 27 | n | n
CCCOC1CCCN(C(=O)c2cc(COc3ccc(F)c(F)c3)on2)C1 (centres undefined) | n | n | x | x | x | n
Cc1nn(C)c(C)c1CN(C)C(=O)CCCC(=O)O | n | n | n | 93 | n | n
Cc1cccc(C(=O)NCCc2ccccc2)c1 | n | n | x | x | x | n
CC(C)(C)C(=O)NC(=S)NNC(=O)c1sc2ccccc2c1Cl | n | n | n | n | n | 89
NC(=O)c1c(/N=C/c2cccs2)sc2c1CCCC2 | n | n | n | n | x | n
CN1CCN(C(=O)/C=C/c2c(F)cccc2Cl)CC1 | n | n | x | x | x | n
CC[n+]1ccc(C)c2cc(S(=O)C(F)(F)F)ccc21 (centres undefined) | n | n | n | 27 | n | n
c1ccc(Cn2c(-c3ccccc3)c[n+]3c2SCCC3)cc1 | n | n | 73 | 63 | x | n
COc1ccc(CCNC(=O)CSc2nnc3ccc(-c4ccccn4)nn23)cc1OC | x | x | x | x | x | n
SMILES | KLF5 inhibitor | IEC-6 tox | Ba/F3 V617F tox | BaF3 parental | APP 5UTR inh | aSyn 5UTR inh
COC(=O)c1ccc2c(c1)C(C)(C)C(/C=C/c1ccc(O)cc1)=[N+]2C | n | n | n | 29 | n | 119
O=C(N/C(=C\c1ccc(Br)cc1)C(=O)N1CCOCC1)c1ccc([N+](=O)[O-])cc1 | n | n | x | x | x | n
Cc1cc(C)c(S(=O)(=O)c2cccc(Br)c2C)c(=O)[nH]1 | n | n | x | x | x | n
C/C(=N\Nc1nc2ccccc2[nH]1)c1ccccn1 | n | n | x | x | x | 87
CC[n+]1c(/C=C2/C=C(C)CC(C)C2)sc2ccccc21 (centres undefined) | n | n | 60 | 55 | n | n
Nc1ccc(Oc2ccccc2-c2ccccc2)cc1 | x | x | x | x | x | 104
Cc1ccc(OCCC(=O)OC(C)C(=O)NC2CC2)cc1 (centres undefined) | x | x | x | x | x | n
CC(=O)Nc1nc2ccccc2n1Cc1ccccc1Cl | n | n | n | n | x | 87
CC(=O)NNc1cc(C)nc(N)n1 | n | n | n | n | x | n
COC(=O)CN(C#N)c1nc(NC(C)C)nc(OC)n1 | n | n | 41 | 32 | n | n
O=C(NC1CC1)c1ccc(-c2nc3ccccc3s2)s1 | n | n | n | n | n | 96.3
NCCOc1ccccc1-c1ccccc1 | n | n | n | n | n | n
CCN1C(=O)CS/C1=N\S(=O)(=O)c1ccc(Cl)cc1 | n | n | n | n | n | n
CCC(=O)Nc1nc2ccccc2n1Cc1ccccc1Cl | n | n | n | n | x | 72
CCC(C)(C)NC(=O)C(c1cccc(OC)c1)N(C(=O)CNC(=O)c1cccs1)c1cccnc1 (centres undefined) | n | n | x | x | x | n
Cc1ccc(S(=O)(=O)N(CC(=O)Nc2ccc(Cl)cc2)C(=O)N2CCN(C)CC2)cc1 | x | x | x | x | x | n
CC[n+]1ccc(C)c2cc(P(=O)(c3ccccc3)c3ccccc3)ccc21 | n | n | n | n | n | n
COc1cccc(C(=O)Nc2sc3c(c2C(=O)O)CCCC3)c1 | n | n | x | x | x | n
CCOc1ccc(CCNC(=O)COC(=O)c2ccc3c(c2)OCCO3)cc1OCC | x | x | x | x | x | n
COc1ccc(/C=C2\SC(=O)N(CCCC(=O)Nc3ccc(C(=O)O)cc3)C2=O)cc1OC | n | n | x | x | x | 73
O=c1c2ccccc2[nH]c(=S)n1Cc1cccnc1 | n | n | n | n | 56 | n
CCC(Cc1ccccc1)NS(=O)(=O)c1c(C)nc2sccn2c1=O (centres undefined) | n | n | x | x | x | n
COc1ccc(-n2c(-c3ccc(Br)cc3)c[n+]3c2SC(C)C3)cc1 (centres undefined) | n | n | 76 | 67 | n | n
O=C(CN1C(=O)NC2(CCCC2)C1=O)NNC(=O)c1ccc(F)cc1 | x | x | x | x | x | n
CCOC(=O)c1c(C)[nH]c(C(=O)COC(=O)c2ccc(O)cc2)c1C | n | n | 39 | 40 | x | n
SMILES | KLF5 inhibitor | IEC-6 tox | Ba/F3 V617F tox | BaF3 parental | APP 5UTR inh | aSyn 5UTR inh
O=C(NCCN1CCOCC1)/C(=C/c1ccco1)NC(=O)c1ccccc1 | n | n | x | x | x | n
Cc1cc(C)c(NC(=O)CSc2ccc(-c3cccnc3)nn2)c(C)c1 | n | n | n | n | n | n
CC(=O)NC(c1ccco1)c1ccc2cccnc2c1O (centres undefined) | n | n | n | n | 55 | 77
CSCCC(=O)Nc1nc(-c2ccccn2)cs1 | n | n | n | n | n | x
COc1ccc(/C=C/C(=O)O)cc1S(=O)(=O)N1CCCC1 | n | n | x | x | x | n
C=CCN(c1ccccc1)S(=O)(=O)c1cccc2cccnc12 | n | n | n | n | x | n
Cc1cc(C)cc(NC(=O)C2CCN(S(=O)(=O)c3ccc4c(c3)NC(=O)C(C)S4)CC2)c1 (centres undefined) | n | n | x | x | x | n
Cn1c(=O)c(-c2cc(Br)ccc2N)nc2ccccc21 | n | n | 40 | 46 | n | n
Cc1ccc(/C=C/C(=O)Nc2ccc(S(=O)(=O)Nc3onc(C)c3C)cc2)cc1 | n | n | x | x | x | n
CCc1nnc(SCC(=O)N2CCCC(N3CCN(c4ccccc4C)CC3)C2)o1 (centres undefined) | n | n | x | x | x | n
Cc1ccc(S(=O)(=O)NCCCNS(=O)(=O)c2ccccc2)cc1 | n | n | x | x | x | n
